Sampled rows, rich in hits. Any-hit rate of the full collection: about 12%.
SARS PLP yeast = qHTS of Yeast-based Assay for SARS-CoV PLP | S. cerevisiae expressing SARS-CoV PLpro, growth rescue | Potency, µM (highest dose often 32.9 µM), for the others: at the top dose activity, positive = growth rescue, actives largely listed as activators | hit rate 0.19% among 330,000 | AID 485353, 2010; note: potency is the fitted concentration of half-maximal effect; 0% is about no effect; nearly all actives have a fitted effect of over 55% in size
NS1 function inh = qHTS Assay for Inhibitors of Influenza NS1 Protein Function | Potency, µM (top dose mostly 46.1 µM), for the others: top-dose activity, positive = more growth | hit rate 0.4% among 270,000 | AID 2326, 2010; note: potency is the fitted concentration of half-maximal effect; actives are rising curves; nearly all actives have a fitted effect of over 50% in size
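S. cerevisiae expressing influenza A NS1, grown in glucose, washed, then diluted 1:100 into pH 6.0 -URA galactose medium with 23 nl compound. Growth recovery read as OD600; NS1-free strain serves as control.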
CHX counter = Cycloheximide Counterscreen for Small Molecule Inhibitors of Shiga Toxin | cell reporter, cycloheximide protein synthesis inhibition counterscreen | max response, % | hit rate 12% among 300,000 | AID 2314, 2010; in the data active = max response mostly above about 13%, no sharp cut-off; inactive = mostly below about 14%; note: read at 38.3 µM for the half of the compounds with a filed dose; 0% is about no effect
Shiga inhibitor = A qHTS for Small Molecule Inhibitors of Shiga Toxin; Vero cells, Shiga toxin protein synthesis inhibition reporter; inhibition, % at 38.7 µM; hit rate 9.2% among 290,000; AID 2315, 2010; in the data active = inhibition mostly above about 28%, no sharp cut-off; inactive = mostly below about 43%; note: 0% is about no effect
An asterisk follows results filed as active; ? = inconclusive; nt = not tested or not shown; + = active, no number. Unless noted, calls come from the whole dose curve.

SMILES	SARS PLP yeast	NS1 function inh	CHX counter	Shiga inhibitor
COc1ccc(NC(=O)N2CCCC(C(=O)NCCc3ccccc3)C2)cc1 (centres undefined)	?	-5%	34*	65*
COc1ccc2ccccc2c1/C=N/Nc1cccc(C(=O)O)c1	1%	-1%	72*	134*
CC(C)CCNC(=O)CN1C(=O)CN=C(c2ccccc2)c2ccccc21	1%	-1%	-4	-3
CC(=O)N1CCN(Cc2nc3cc(NC(=O)c4ccc(Cl)cc4)ccc3n2C)CC1	-4%	0%	10	-5
Cc1ccc(C)c(Nc2nc(-c3cccnc3)cs2)c1	-4%	-14%	24*	111*
CCc1ccc(N2CC(C(=O)N3CCCC3)CC2=O)cc1 (centres undefined)	-5%	2%	-4	5
O=C(N/N=C/c1ccc2c(c1)OCO2)c1ccc(NS(=O)(=O)c2cccs2)cc1	-8%	nt	24*	81*
O=C(Cc1ccc(-c2ccccc2)cc1)Nc1ncccc1O	-10%	-25%	37*	80*
CC(=O)N1CCc2c(sc(NC(=O)CS(=O)(=O)c3ccc(F)cc3)c2C#N)C1	0%	nt	nt	nt
O=C(NCc1ccccc1CN1CCCC1)c1cc2cc(Cl)ccc2o1	-4%	nt	nt	nt
O=C(COC(=O)CCSc1ccccc1)Nc1cc(F)ccc1F	-4%	nt	-2	51
Cc1cc(NC(=O)c2ccc(Cl)c(S(=O)(=O)N3CCCCC3)c2)no1	-6%	-1%	-3	-5
Cc1c(OCc2ccccc2)c(=O)ccn1Cc1ccccc1	0%	-5%	11*	32
CN(CCc1cnn(C)c1)C(=O)CCc1nnc(CCCc2ccccc2)o1	-1%	-2%	17*	36*
CNC(=O)c1cc2ccccc2o1	6%	12%	1	3
O=C(NCc1cccnc1)c1noc2c1CCCC2	4%	3%	-1	18
O=C(Nc1ccccc1N1CCN(C(=O)c2ccccc2)CC1)c1ccc([N+](=O)[O-])o1	4%	?	3	26
CNc1ncc(C(=O)c2ccc(F)cc2)s1	-1%	1%	43*	67*
Cc1ccc(-c2nn(-c3ccccc3)cc2/C=N/NC(=O)c2ccncc2)o1	-1%	nt	65*	58*
O=C(CNC(=O)c1ccc(Br)cc1)c1ccccc1	-3%	-6%	28*	29*
O=C(CSc1nc2cc(Cl)ccc2o1)Nc1ccc(N2CCOCC2)cc1	10%	7%	31*	72*
O=C(NC1CCN(C(=O)c2cccs2)CC1)c1ccccc1	0%	0%	-2	15
CCN(CC)c1ccc(C(=O)N/N=C(\C)c2cccnc2)cc1	-2%	nt	14	11
CCOC(=O)c1cccc(NC(=O)CSc2nnc(C)n2CC2CCCO2)c1 (centres undefined)	-2%	1%	-4	-6
COc1ccc(N2C(=O)c3ccccc3NC2c2ccc(OC)c(COc3ccccn3)c2)cc1 (centres undefined)	9%	3%	16*	11
SMILES	SARS PLP yeast	NS1 function inh	CHX counter	Shiga inhibitor
CC(C)c1ccc(/C=N/NC(=O)c2ccccc2Cl)cc1	-6%	nt	46*	107*
CCOc1ccccc1NC(=O)CCCn1cc([N+](=O)[O-])cn1	-4%	nt	9	3
Cc1ccc(-c2cc(C(=O)NCc3cccnc3)no2)cc1	26%	-6%	53*	50*
O=C(CSc1nnc2ccccn12)Nc1ncc(Cl)cc1Cl	5%	-11%	23*	36
Nc1ccc2nc(-c3ccc(Cl)cc3)[nH]c2c1	-27%	-10%	62*	97*
O=C(NCc1ccc(F)cc1)c1cc(-c2ccco2)on1	-4%	-4%	20*	44
O=C(Cc1cccs1)Nc1nnc(-c2ccccc2)s1	0%	nt	19	93
CN[C@@H]1NC(=O)c2ccccc2N1Cc1ccc(F)cc1	nt	-4%	nt	nt
C=CCn1c(C(CCCC)CC(C)O)n[nH]c1=S (centres undefined)	1%	6%	2	-5
O=C1CCC([N+](=O)[O-])C(c2cccc3ccccc23)N1 (centres undefined)	-1%	nt	0	-5
CC(=O)c1ccccc1C(=O)N1CCCC(C(=O)c2ccc(C(F)(F)F)cc2)C1 (centres undefined)	0%	-5%	54*	70*
COc1ccc(/C=N/NC(=O)c2sc3nc(C)cc(C)c3c2N)cc1	1%	7%	8	20
COc1cc(/C=N/N2CCN(c3ccccc3OC)CC2)ccc1O	-1%	3%	26*	+
